According to PubChem BioAssay AID618 (Sanford-Burnham Center for Chemical Genomics, 2007):
Among all 87,000 compounds or so, about 540 (0.62%) were called active. No rule for the calls is given here. The list comes from a sample in which actives are over-represented; it also holds similar structures and randomly drawn compounds. Measured potencies and affinities stand elsewhere.

assay: inhibitors of MT1-MMP promoter transcription, cell-based, luciferase reporter, luminescence (AID 618); settings: MT1-MMP promoter luciferase reporter cells;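 also: actives suppress MT1-MMP promoter-driven transcription so potencies describe inhibitors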

Row | Structure (SMILES) | outcome
1 | C/C(N)=C(/C#N)C(=O)COC(=O)COc1ccc(Cl)cc1 | inactive
2 | Cc1cc(NC(=O)COC(=O)c2n[nH]c3ccccc23)no1 | inactive
3 | CCN(CC)CCNC(=O)c1sc2nc(-c3ccccc3)cn2c1C | inactive
4 | Cc1ccc(-c2cc(C(=O)N/N=C/c3ccco3)[nH]n2)cc1 | inactive
5 | COc1ccccc1NC(=O)CN1C(=O)NC(C)(C)C1=O | inactive
6 | Nc1cccc(-c2nc3ccccc3[nH]2)c1 | inactive
7 | CCC(=O)Nc1cccc(-c2nc3ccccc3o2)c1 | inactive
8 | CCC(=O)NCC(c1cccs1)N1CCOCC1 (stereo not drawn) | inactive
9 | CCOC(=O)c1ccc(NC(=O)CN2CCN(CCN=CC3=C(O)CC(C)(C)CC3=O)CC2)cc1 | inactive
10 | COc1ccc(S(=O)(=O)Cc2ccc(C(=O)N3CCN(c4cccc(C)c4)C(C)C3)o2)cc1 (stereo not drawn) | active
11 | COCCNC(=O)C(c1cccs1)N(Cc1cccs1)C(=O)Cn1nnc2ccccc21 (stereo not drawn) | inactive
12 | COc1ccc(OC)c(NS(=O)(=O)c2ccc(N3CCCC3=O)cc2)c1 | active
13 | Cc1cnc(C(=O)Nc2ccc(N3CCOCC3)cc2)cn1 | inactive
14 | CN(C)c1ccc(-c2nc3ccccc3n2C)cc1 | active
15 | Cc1cc(C(=O)NCCN2CCN(c3cccc(Cl)c3)CC2)n(-c2ccccc2)n1 | active
16 | CNC(=O)Nc1ccccc1F | inactive
17 | CCOC(=O)c1nn(-c2cc(C(=O)OC)cc(C(=O)OC)c2)cc1O | inactive
18 | Cc1ccc(Cn2c(Sc3nnc(C)s3)nc3c2c(=O)[nH]c(=O)n3C)cc1 | inactive
19 | O=C(Nc1ccc(N2CCOCC2)cc1)Nc1cnsn1 | inactive
20 | COC(=O)c1ccc(CSc2nnc(SCc3ccc(C(=O)OC)o3)s2)o1 | inactive
21 | Cc1c(C(=O)Nc2ccccn2)oc2ccccc12 | inactive
22 | CCCCCCSC1=C(C#N)C(c2ccc(C)o2)CC(=O)N1 (stereo not drawn) | inactive
23 | COC(=O)c1[nH]c2c(c1C)C(=O)CC(c1cccs1)C2 (stereo not drawn) | inactive
24 | COc1cccc(C=Nc2cc(C)on2)c1O | inactive

Row | Structure (SMILES) | outcome
25 | Oc1c(CN2CCOCC2)cc(COCc2ccccc2)c2cccnc12 | inactive
26 | Cc1ccccc1S(=O)(=O)Cc1ccc(C(=O)N2CC(C)CC(C)C2)o1 (stereo not drawn) | inactive
27 | CCCn1c(N)c(C(=O)CSc2nc(C)cs2)c(=O)[nH]c1=O | inactive
28 | CCCCCn1c(N)c(-c2nc3ccccc3s2)c2c([N+](=O)[O-])nn(C)c(=O)c21 | inactive
29 | O=C(CSc1nnc(COc2ccc(Cl)cc2)o1)N1CCN(c2ccccc2)CC1 | inactive
30 | COc1ccc(Br)c(C(=O)Nn2c(C)nc3ccccc3c2=O)c1 | inactive
31 | CS(=O)(=O)c1ccc2nc(NC(=O)c3ccco3)sc2c1 | inactive
32 | COc1cc(C2C(C#N)=C(C)NC3=C2C(=O)CC(C)(C)C3)cc(OC)c1O (stereo not drawn) | inactive
33 | c1c2c(cc3sc(N4CCOCC4)nc13)OCO2 | inactive
34 | O=C(Nc1ccc(N2C(=O)C3C4C=CC(C4)C3C2=O)cc1)Nc1nncs1 (stereo not drawn) | inactive
35 | Cc1nc2ccc(N)cc2s1 | inactive
36 | c1ccc(Cn2c(-c3cncs3)nc3ccccc32)cc1 | inactive
37 | COc1ccc(S(=O)(=O)n2nc(OC(=O)C3CCCCC3)cc2N)cc1 | inactive
38 | CCC(C)NC(=O)Nc1ccc2c(c1)N(C)C(=O)c1ccccc1S2 (stereo not drawn) | inactive
39 | COC(=O)c1ccc(Cn2nc(C(F)(F)F)cc2C)cc1 | inactive
40 | Cc1ccc(/C=C/C(=O)c2ccccc2)cc1 | inactive
41 | Cc1onc(-c2c(F)cccc2Cl)c1C(=O)OCn1nnc2ccccc2c1=O | inactive
42 | CC(=O)c1c(C(C)=O)c(C)n(-c2nc(-c3ccc(Br)cc3)c(C)s2)c1C | inactive
43 | Cc1nc(SCc2cccc(Oc3ccccc3)c2)n[nH]1 | inactive
44 | COC(=O)c1ccccc1NC(=O)CSc1nnc(-c2ccc(C)cc2)o1 | inactive
45 | O=C(OC1CCOC1=O)c1ccc(-c2nc3ccccc3s2)s1 (stereo not drawn) | inactive
46 | COc1ccc(S(=O)(=O)N[C@@H](Cc2ccccc2)C(=O)N2CC[C@@]3(O)CCCC[C@H]3C2)cc1 | inactive
47 | CCOc1ccc(OCc2ccc(C(=O)N3CCCC3)o2)cc1 | inactive
48 | COc1ccccc1NC(=O)CSc1nnc(-c2ccco2)o1 | inactive

Row | Structure (SMILES) | outcome
49 | CCSc1nnc(-c2ccc(S(=O)(=O)N3CCOCC3)cc2)n1CC1CCCO1 (stereo not drawn) | inactive
50 | Cc1cccc(C2N(c3ccc(F)cc3)C(=O)C3CCCN32)c1 (stereo not drawn) | inactive
51 | COC(=O)[C@@H]1C[C@@H]2CC[C@@H](O)C[C@@H]2N1Cc1ccc(-c2ccccc2)cc1 | inactive
52 | COc1ccc(S(=O)(=O)NCC(c2cccnc2)N2CCN(C)CC2)cc1C (stereo not drawn) | inactive
53 | Cn1ccnc1SCc1cn2ccccc2n1 | inactive
54 | CCN1C(c2ccc(F)cc2)=CS/C1=C(\C#N)c1nnc2n1-c1ccccc1SC2 | inactive
55 | Cc1nnc(NC2=NCCCCC2)o1 | inactive
56 | Cc1ccc2nc(-c3cccc(S(=O)(=O)N(C)C)c3)cn2c1 | inactive
57 | CNc1nc(-c2ccccn2)nnc1-c1ccccc1 | inactive
58 | C#CC[N+]1(CC#Cc2ccccc2)CCOCC1 | inactive
59 | O=c1cc(N2CCOCC2)[nH]c(=O)n1-c1ccc(Cl)cc1 | inactive
60 | CCc1ccc2oc(-c3cccc(NC(=O)c4cccnc4)c3)nc2c1 | inactive
61 | CCOC(=O)N1CCN(C(=O)c2ccc3c(c2)sc2nc(-c4ccccc4)cn23)CC1 | inactive
62 | CC(C)=C1SC(N2CCN(Cc3ccccc3)CC2)=NC1=O | inactive
63 | Cc1ccc(Cn2c(NCCc3ccccc3)nc3c2c(=O)n(C)c(=O)n3C)cc1 | inactive
64 | Cc1ccsc1C(=O)N1CC(=O)Nc2ccccc21 | inactive
65 | CN=c1scc(C)n1/N=C/c1ccc(O)c(O)c1O | inactive
66 | CCOc1c(S(=O)(=O)N2CCCC2)ccc(Cl)c1Cl | inactive
67 | COc1cc(C)c(-c2cc(C(=O)O)c(C)o2)cc1C(C)C | inactive
68 | O=C(NCc1ccncc1)Nc1ccc(Cl)cc1Cl | inactive
69 | N#Cc1c(/N=C/c2cccs2)sc2c1CCCCC2 | active
70 | O=C(CCCOc1ccc(Cl)cc1)N1CCCCCC1 | inactive
71 | CC(C)CNC(=O)CSc1ccc(Cl)cc1 | inactive
72 | COc1ccc(OC)c(Nc2nc(N)nc(-c3cc4ccccc4o3)n2)c1 | inactive

Row | Structure (SMILES) | outcome
73 | COC(=O)Cn1c(C)c(C#N)c2ccccc21 | inactive
74 | O=c1c2ccccc2ncn1Cc1nc2ccccc2s1 | inactive
75 | Clc1ccccc1CSc1nnc(Cn2cnc3ccccc32)n1-c1ccccc1 | inactive
76 | O=C(Cc1cccs1)NCc1cccs1 | inactive
77 | COc1ccc(C2=NOC(C(=O)NCc3cccs3)C2)cc1OC (stereo not drawn) | active
78 | Cc1c(C(=O)N2CCN(S(C)(=O)=O)CC2)oc2ccccc12 | inactive
79 | Cc1csc2ncc(C(=O)Nc3ccc(C(F)(F)F)cc3)c(=O)n12 | inactive
80 | CC(=O)N1c2ccccc2N(Cc2ccc(C)cc2C)C(=O)C1(C)C | active
81 | COc1ccc(-c2nc3ccccc3c(=O)n2CCN2CCOCC2)cc1 | inactive
82 | O=C(O)c1cccc(NC(=O)C2CCCO2)c1 (stereo not drawn) | inactive
83 | COc1ccccc1NC(=O)c1ccc(COc2ccccc2OC)o1 | inactive
84 | O=C(OCc1csc(-c2ccccc2)n1)c1cccs1 | inactive
85 | CN(C)c1ccc(C(=O)C(O)c2ccccc2)cc1 (stereo not drawn) | inactive
86 | N=C1C(c2ccc(Br)cc2)=C(O)C2CCc3ccccc3N12 (stereo not drawn) | inactive
87 | Cn1nnnc1Sc1ncnc2scc(-c3ccc(F)cc3)c12 | inactive
88 | CCOc1ccccc1NC(=O)C1C2C=CC(C2)C1C(=O)O (stereo not drawn) | inactive
89 | Clc1ccc(-c2nc(-c3ccccn3)no2)cc1Cl | inactive
90 | COc1ccc2c(c1)CC/C(=C\Nc1ccc3c(c1)OCO3)C2=O | inactive
91 | CCCc1ccc(-c2ccc(C(=O)O)cc2)nc1 | inactive
92 | CNC(=O)CCc1nc(-c2ccc(C(C)(C)C)cc2)no1 | inactive
93 | Cc1cccc(-n2ncc3c(NC(C)C)ncnc32)c1 | inactive
94 | Cc1noc(C)c1CSc1nc2ccccc2c(=O)n1-c1ccccc1 | inactive
95 | COc1ccccc1C(=O)Nc1nnc(-c2ccco2)s1 | inactive
96 | Cc1ccc(-c2cc(NC(=O)CCl)n(-c3ccccc3)n2)cc1 | inactive

Row | Structure (SMILES) | outcome
97 | O=C(Nc1cnc2ccccc2c1)c1cccnc1 | inactive
98 | Cc1ccc(C)c(OCCCC(=O)O)c1 | inactive
99 | Fc1ccccc1-c1nc(-c2ccccc2)no1 | inactive
100 | O=C(O)CCc1nn2cnc3sc4c(c3c2nc1=O)CCCC4 | inactive
101 | COc1ccc(-n2nnnc2S(=O)(=O)Cc2ccc(C(=O)O)cc2)cc1 | inactive
102 | O=C(CNC(=O)C1CCCCC1)NCCCO | inactive
103 | CN(C)CCCN1c2ccccc2Sc2ccc(C(F)(F)F)cc21 | inactive
104 | CCOC(=O)C1CCN(Cc2ccccc2C)CC1 | inactive
105 | COc1ccc(S(=O)(=O)N2CCN(c3ncnc4c(-c5ccccc5)nsc34)CC2)cc1 | inactive
106 | CCOCc1nnc(NC(=O)CCc2ccccc2)s1 | inactive
107 | Cc1ccc(C)c(SCC(=O)OCC(=O)Nc2ccc(S(=O)(=O)N3CCOCC3)cc2)c1 | inactive
108 | Cc1nc2ccc(-c3nc4ccccc4o3)cc2[nH]1 | inactive
109 | Cn1c(-c2ccccc2)cnc1SCC(N)=O | inactive
110 | CN1/C(=C\C(=O)C(F)F)C(C)(C)c2ccccc21 | inactive
111 | Fc1ccc(-c2nnc(NC3=NCCCCC3)o2)cc1 | active
112 | Nc1ccc2oc(-c3cccc(Br)c3)nc2c1 | inactive
113 | O=C1c2ccccc2C(=O)c2c1oc(C(F)(F)F)c2C(=O)c1ccccc1 | inactive
114 | O=C(O)c1ccc(C(=O)Nc2cccc(NC(=O)C3CCCO3)c2)cc1 (stereo not drawn) | inactive
115 | COc1cccc(N2CCN(c3ncnc4c3[nH]c3ccc(F)cc34)CC2C)c1 (stereo not drawn) | active
116 | COc1ccc(Nc2nc(N3CCCC3)c3ccccc3n2)cc1 | inactive
117 | O=C(NC(NC1CCS(=O)(=O)C1)C(=O)c1ccccc1)c1ccc(Cl)cc1 (stereo not drawn) | inactive
118 | Cc1cc(N2CC34C=CC(O3)C(C(=O)O)C4C2=O)no1 (stereo not drawn) | inactive
